Measured potencies and affinities stand elsewhere. Activity calls are given as the source filed them. How the calls were made is not given here.
Assay: mammalian cell viability reduction – secondary assay, cytotoxicity control for West Nile virus antiviral project, dose response (AID 1650)
Conditions: Mammalian host cell viability, cytotoxicity counter-screen; series mostly up to 10 µM

Structure (SMILES)	outcome
COc1ccc(OCC(O)Cn2c(=N)n(Cc3ccccc3)c3ccccc32)cc1 (stereo not given)	inactive
CCOC(=O)C1(Cc2ccccc2C(F)(F)F)CCN(C2CCN(C(C)C)CC2)CC1	inactive
CN(C)Cc1c(C(=O)N/N=C/c2cccc(OCc3c(F)cccc3Cl)c2)nnn1-c1nonc1N	inactive
O=C(NCCOc1ccccc1Cl)c1ncn[nH]1	inactive
COc1ccc(CCNC(=O)c2cc3c(=O)n4cccc(C)c4nc3n(CCCN3CCOCC3)c2=N)cc1	inactive
CN1CCN(c2ccc(C(F)(F)F)cc2NC(=O)Nc2ccccc2)CC1	inactive
Cn1c(N/N=C/c2c[nH]c3ccccc23)nc2ccccc21	inactive
CN(C)CCNc1ncnc2c1sc1nc(-c3ccccc3)c3c(c12)CCCC3	inactive
Cc1cc(C)c(-c2csc(NC(=O)/C=C/c3cccs3)n2)c(C)c1	inactive
CN(C)CCCN1c2ccc([N+](=O)[O-])cc2CCc2cc([N+](=O)[O-])ccc21	inactive
CCN(CC)CCCNC(=O)c1cc(-c2ccccc2)c(N2CCCCC2)s1	inactive
CCCN1CCN(C(=S)Nc2ccc3nc(N4CCN(CC)CC4)cc(C)c3c2)CC1	inactive
COc1ccc2[nH]c3nc(SCc4nnc(-c5ccc(C)cc5)o4)nnc3c2c1	inactive
CCN1CCN(CCCNC(=O)C2CCCN(c3nc4c(C)cc(C)cc4s3)C2)CC1 (stereo not given)	inactive
CCN1CCN(c2ncc(C(=O)Nc3cc(Cl)c(OC)cc3OC)c3ccccc23)CC1	inactive
Cc1ccc(-c2cc(C(=O)NCCCN3CCCC3)c3ccccc3n2)cc1C	inactive
COc1cc(C(=O)N/C(=C/c2ccc(F)cc2)C(=O)NC(C(=O)O)c2ccccc2)cc(OC)c1OC (stereo not given)	inactive
CC1CCCN(CCCNC(=O)c2ccc3c(c2)N(Cc2ccccc2F)C(=O)c2ccccc2S3(=O)=O)C1 (stereo not given)	inactive
CC(C)n1cc(/C=C2/SC(=O)N(CC(=O)Nc3ccc4c(c3)OCO4)C2=O)c2ccccc21	inactive
CC1=CC(C)(C)N2C(=O)C3(NCCc4c3[nH]c3ccccc43)c3cc(C)cc1c32 (stereo not given)	inactive

Structure (SMILES)	outcome
C/C(N)=C(/C#N)C(=O)COC(=O)c1cc(-c2cccc(Br)c2)nc2ccccc12	inactive
CN(C)CCN(C)Cc1ccccc1Sc1cccc2ccccc12	inactive
Cc1ccc(Sc2nnc(Cc3ccccc3)c3ccccc23)cc1	inactive
CN1CCN(c2nc(Nc3ccc(F)cc3)nc(Nc3ccc(F)cc3)n2)CC1	inactive
C[C@H]1[C@H](C)CC[C@]2(C(=O)O)CC[C@]3(C)C(=CC[C@@H]4[C@@]5(C)C[C@@H](O)[C@H](O)C(C)(C)[C@@H]5CC[C@]43C)[C@H]12	inactive
OCCN(CCO)CC(O)COc1ccc(C23CC4CC(CC(C4)C2)C3)cc1 (stereo not given)	inactive
O=C(Nc1ccc(-n2ccc(C(F)(F)F)n2)cc1)Nc1cccc(Cl)c1	inactive
O=C(CN1C(=O)/C(=C\c2cccc(Cl)c2)Sc2ccccc21)NCCCN1CCOCC1	inactive
CCN(CC)CCCN1CC(O)=C(c2nc3ccccc3s2)C1=N	inactive
CCCCN(CC)CCNC(=S)Nc1ccc2nc(N3CCN(C)CC3)cc(C)c2c1	inactive
CCCc1nc2c(c(=O)c3ccccc3n2C)c(=O)n1C1CCCCCC1	inactive
Cc1cccc(CN2CCC(CNC(=O)CSc3cc(=O)n(C)c4cc(Cl)ccc34)CC2)c1	inactive
Cc1cc(C)cc(SCc2noc(C(=O)NCCN(C)C)c2C(=O)NCCN(C)C)c1	inactive
O=C1Nc2cc(C(=O)NCCCN3CCOCC3)ccc2S/C1=C/c1cccc(Cl)c1	inactive
CCN1CCN(c2cc(C)c3cc(NC(=S)N4CCCC(C)C4)ccc3n2)CC1 (stereo not given)	inactive
CC(C)Cc1nc2oc3c(NCCCN4CCOCC4)ncnc3c2c2c1CCC2	inactive
CCN(CC)CCC(c1cc(OC)c(OC)c(OC)c1)c1c(OC)cc(OC)c2c(-c3ccccc3)cc(=O)oc12 (stereo not given)	inactive
Cc1ccc(NC2=C/C(=N/S(=O)(=O)c3cccs3)c3ccccc3C2=O)cc1	inactive
CCN(CC)CCCNC(=S)N1CCN(c2nc(-c3ccccc3)cs2)CC1	inactive
CN1CCN(c2ccc(NC(=O)c3ccc(-c4cccc([N+](=O)[O-])c4)o3)cc2)CC1	inactive

From PubChem BioAssay AID1650 (Southern Research Specialized Biocontainment Screening …, 2009)
